Data on 20 compounds can be found in PubChem BioAssay (NCI).

Experiment [1] is described as follows: NCI Yeast Anticancer Drug Screen. Data for the rad50 strain (AID 155).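 Further: 0% = growth of vehicle-only cultures of the same strain.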 The note with it: S. cerevisiae rad50 strain growth inhibition; at 50.0 µM; hits give high values. A digest of the protocol: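 Genetically altered yeast (DNA repair pathway); compound treatment; growth inhibition vs vehicle ctrl.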
Experiment [2] in a line: NCI Yeast Anticancer Drug Screen. Data for the mec2-1 strain (AID 157). The note with it: S. cerevisiae mec2-1 strain, at 50.0 µM, hits give high values. A digest of the protocol: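 Vehicle-treated cultures served as reference for growth inhibition of compound-exposed mec2-1 yeast.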
A short description of experiment [3]: NCI Yeast Anticancer Drug Screen. Data for the sgs1 mgt1 strain (AID 161).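 Further: 0% = growth of cultures given vehicle only.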 The note with it: S. cerevisiae sgs1 mgt1 strain, at 50.0 µM, hits give high values. A digest of the protocol:
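Read-out: growth inhibition vs vehicle controls. Cells: mutant yeast strain deficient in DNA damage repair.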

Experiment [4] in a line: NCI Yeast Anticancer Drug Screen. Data for the cln2 rad14 strain (AID 165).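 Further: 0% = growth equal to vehicle treated cultures.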 The note with it: S. cerevisiae cln2 rad14 strain, at 50.0 µM, hits give high values. A digest of the protocol: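 Each compound was tested on cln2 rad14 yeast. Inhibition of growth was calculated against vehicle-exposed controls.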
Experiment [5] is described as follows: NCI Yeast Anticancer Drug Screen. Data for the bub3 strain (AID 167). The note with it: S. cerevisiae bub3 mutant strain, at 50.0 µM, hits give high values. A digest of the protocol:
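Yeast carrying a defined mutation is treated with each compound, and growth is compared with that of vehicle-exposed cells to give inhibition.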

A short description of experiment [6]: NCI Yeast Anticancer Drug Screen. Data for the mlh1 rad18 strain (AID 175). The note with it: S. cerevisiae mlh1 rad18 strain growth inhibition; at 50.0 µM; hits give high values. A digest of the protocol:
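Vehicle-treated cultures served as the reference for growth inhibition in a yeast strain carrying DNA damage repair alterations exposed to each compound.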

This is part of a sample that, as a whole, favours compounds with a hit. Of some 79,000 tested, about 15% had one in any assay. A number with no mark means an inactive call. The source made the active and inactive calls. No stated cut-off is given here; in the data, active means growth inhibition above about 70%; inactive means the rest.

For `Cc1ccc(N=Nc2c(O)n(C)c(=O)n(C)c2=O)cc1C`, the growth inhibition was -8.3% in experiment [1]; -5.7% in experiment [2]; -17.2% in experiment [3]; 3.95% in experiment [4]; -18.6% in experiment [5]; -12.8% in experiment [6].
Turning to `CCOC(=O)c1[nH]cc(C)c1-c1c[nH]c2ccccc12`, the growth inhibition in experiment [1] is 31%; in experiment [2], 27.6%; in experiment [3], 20.4%; in experiment [4], 19.7%; in experiment [5], -4.05%; in experiment [6] it was 41.2%.
Consider `Cc1ccc2cc(C)c(C)cc2c1`, for which the growth inhibition in experiment [1] is 30.6%; in experiment [2] it was -3.35%; in experiment [3], -10.8%; in experiment [4] it was 16.1%; in experiment [5], -2.6%; in experiment [6] it was 12.8%.
Turning to `O=NNc1ccc(-c2ccc(NN=O)cc2)cc1`, the growth inhibition in experiment [1] was 19.4%; in experiment [2], 0.75%; in experiment [3] it was 10.8%; in experiment [4], 10.2%; in experiment [5], -10.1%; in experiment [6], 8.95%.
In the case of `O=C(CCc1cc(-c2ccccc2)nc(=S)[nH]1)Nc1ccccc1[N+](=O)[O-]`, the growth inhibition in experiment [1] was 10%; in experiment [2], -8.05%; in experiment [3], 9%; in experiment [4], 29.6%; in experiment [5], 15.5%; in experiment [6], 7.25%.
As to `CCOC(=O)C(CC(c1ccc2c(c1)OCO2)C(C(=O)OCC)[N+](=O)[O-])C(=O)OCC` (stereo not given), the growth inhibition in experiment [1] was 61.2%; in experiment [2], 23.9%; in experiment [3] it was 58.6%; in experiment [4], 27.3%; in experiment [5], 15.6%; in experiment [6] it was 39.3%.
Consider `CCC(C)(C1CCC(=O)CC1)C1CCC(=O)CC1`, for which the growth inhibition was 33.6% in experiment [1]; -5.75% in experiment [2]; -0.7% in experiment [3]; -7% in experiment [4]; -0.75% in experiment [5]; 7.85% in experiment [6].
Turning to `CN=C1CC2CCCC1C2` (stereo not given), the growth inhibition was -15.7% in experiment [1]; 0.85% in experiment [2]; -5.8% in experiment [3]; -6.1% in experiment [4]; -7.95% in experiment [5]; -15.4% in experiment [6].
Turning to `Oc1ccc(Br)cc1C(c1ccc2c(c1)OCO2)N1CCOCC1` (stereo not given), the growth inhibition in experiment [1] is 8.65%; in experiment [2] it was 14.3%; in experiment [3], -7.8%; in experiment [4], 14.4%; in experiment [5] it was 1.45%; in experiment [6], 15.5%.
As for `COc1ccc2c(c1)-c1c3c(cc4ccnc(c14)C2=O)OCO3`, the growth inhibition in experiment [1] is 91.7% (active); in experiment [2] it was 93% (active); in experiment [3], 93.4% (active); in experiment [4], 91.5% (active); in experiment [5] it was 92% (active); in experiment [6] it was 91.8% (active).
For `N#CCc1ccccc1-c1ccccc1`, the growth inhibition was 2.45% in experiment [1]; -8.2% in experiment [2]; 11.4% in experiment [3]; -45.5% in experiment [4]; 5.6% in experiment [5]; -9.75% in experiment [6].
As to `C/C(CC1CC=CCC1)=N\NC(N)=O` (stereo not given), the growth inhibition is -16.1% in experiment [1]; -4.7% in experiment [2]; -2.6% in experiment [3]; -20.5% in experiment [4]; -3.8% in experiment [5]; 30.8% in experiment [6].
As to `C=CCC12CC(O)C(O)CC1(OC)OC(c1cc(OC)c(OC)c(OC)c1)C2C` (stereo not given), the growth inhibition was -1.1% in experiment [1]; -8.75% in experiment [2]; -8.1% in experiment [3]; -4.75% in experiment [4]; 4.35% in experiment [5]; 7.9% in experiment [6].
As to `O=S(=O)(Nc1nccs1)c1ccc(NCc2c3ccccc3nc3ccccc23)cc1`, the growth inhibition in experiment [1] is 62.2%; in experiment [2] it was 54.7%; in experiment [3], 42.3%; in experiment [4] it was 30%; in experiment [5], 17.7%; in experiment [6], 49.5%.
As to `Cc1cc(C(=O)O)ccc1C(=O)O`, the growth inhibition is -13.8% in experiment [1]; -31.6% in experiment [2]; -1.95% in experiment [3]; -39.4% in experiment [4]; -20.4% in experiment [5]; -25.1% in experiment [6].
Turning to `CCC(CO)Nc1nc2c(c(=O)n(C)c(=O)n2C)n1CCO` (stereo not given), the growth inhibition in experiment [1] was -21.9%; in experiment [2] it was -1.9%; in experiment [3], 1%; in experiment [4], 8.15%; in experiment [5] it was -14.7%; in experiment [6], -4.75%.
For the compound `CCOc1cccc(OCC)c1C`, the growth inhibition in experiment [1] was -4.55%; in experiment [2], -17.4%; in experiment [3], -2.55%; in experiment [4] it was 11.3%; in experiment [5], -9%; in experiment [6], 14.9%.
`Cc1cccc(Cl)c1NC(=O)CN(C)C`: the growth inhibition in experiment [1] was 21.4%; in experiment [2], -0.55%; in experiment [3] it was 17.7%; in experiment [4] it was 10.4%; in experiment [5], 19.6%; in experiment [6], 24.7%.
As for `COC(=O)c1c2cccccc-2c(C(=O)OC)c1N`, the growth inhibition in experiment [1] was 15%; in experiment [2], 17.9%; in experiment [3], 28.8%; in experiment [4], -24.8%; in experiment [5], 36%; in experiment [6] it was 42.6%.
As to `COc1ccc(Cc2ccc(Cl)cc2)c(OC)c1`, the growth inhibition in experiment [1] is 3.3%; in experiment [2], 2.25%; in experiment [3], 19.8%; in experiment [4] it was 15.2%; in experiment [5] it was -12.2%; in experiment [6] it was -5.15%.
